# In PMC3218832:
# How the values were obtained:
# Assay in all cases: protein binding microarray; high values mean tight binding
# Conditions in all cases: dsDNA, one strand shown
# RELARELA (p65 homodimer) = RELARELA (p65 homodimer) (Homo sapiens, UniProt Q04206 1-307)
# p50p50 homodimer = p50p50 homodimer (Homo sapiens, UniProt P19838 7-356)
# p52p52 homodimer = target: T1, p52p52 homodimer (Homo sapiens, UniProt Q00653 4-332)
# T1 sequence: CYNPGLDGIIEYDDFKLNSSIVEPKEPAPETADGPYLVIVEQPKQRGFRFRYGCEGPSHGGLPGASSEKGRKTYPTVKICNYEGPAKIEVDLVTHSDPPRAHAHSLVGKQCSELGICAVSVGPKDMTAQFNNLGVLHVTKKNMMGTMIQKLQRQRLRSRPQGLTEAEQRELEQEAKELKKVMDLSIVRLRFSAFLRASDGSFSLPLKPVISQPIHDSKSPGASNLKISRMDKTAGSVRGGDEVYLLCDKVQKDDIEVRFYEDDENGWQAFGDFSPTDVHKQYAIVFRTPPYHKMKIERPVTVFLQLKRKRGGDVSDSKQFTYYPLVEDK
# [1] = target: RELA (p65) subunit of heterodimer;p50 subunit (Homo sapiens;Homo sapiens, UniProt Q04206;P19838 1-307;7-356)
# RELA (p65) subunit of heterodimer;p50 subunit, sequence (Q04206 1-307, chain 1 of 2): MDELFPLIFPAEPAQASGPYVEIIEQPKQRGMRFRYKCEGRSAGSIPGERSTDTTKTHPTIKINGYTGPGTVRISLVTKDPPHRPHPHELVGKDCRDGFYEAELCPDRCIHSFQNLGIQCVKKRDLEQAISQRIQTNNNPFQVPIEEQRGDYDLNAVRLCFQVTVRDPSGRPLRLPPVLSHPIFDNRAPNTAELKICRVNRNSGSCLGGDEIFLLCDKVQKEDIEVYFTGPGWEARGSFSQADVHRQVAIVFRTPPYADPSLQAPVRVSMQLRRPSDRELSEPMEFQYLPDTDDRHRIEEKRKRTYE
# RELA (p65) subunit of heterodimer;p50 subunit, sequence (P19838 7-356, chain 2 of 2): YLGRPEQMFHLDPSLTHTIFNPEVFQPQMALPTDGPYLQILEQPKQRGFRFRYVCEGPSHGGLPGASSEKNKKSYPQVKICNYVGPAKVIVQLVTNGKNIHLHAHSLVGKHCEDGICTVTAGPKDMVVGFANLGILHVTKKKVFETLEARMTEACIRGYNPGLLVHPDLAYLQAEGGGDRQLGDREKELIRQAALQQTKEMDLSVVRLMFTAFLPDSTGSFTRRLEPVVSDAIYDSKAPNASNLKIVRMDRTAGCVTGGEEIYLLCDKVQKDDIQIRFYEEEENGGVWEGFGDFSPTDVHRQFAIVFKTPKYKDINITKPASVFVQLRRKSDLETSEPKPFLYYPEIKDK
# [2] = target: RELA (p65) subunit of heterodimer;p52 subunit (Homo sapiens;Homo sapiens, UniProt Q04206;Q00653 1-307;4-332)
# RELB subunit;p50 subunit = RELB subunit;p50 subunit (Homo sapiens;Homo sapiens, UniProt Q01201;P19838 120-401;7-356)
# RELB subunit;p52 subunit = target: T2, RELB subunit;p52 subunit (Homo sapiens;Homo sapiens, UniProt Q01201;Q00653 120-401;4-332)
# T2 sequence 1: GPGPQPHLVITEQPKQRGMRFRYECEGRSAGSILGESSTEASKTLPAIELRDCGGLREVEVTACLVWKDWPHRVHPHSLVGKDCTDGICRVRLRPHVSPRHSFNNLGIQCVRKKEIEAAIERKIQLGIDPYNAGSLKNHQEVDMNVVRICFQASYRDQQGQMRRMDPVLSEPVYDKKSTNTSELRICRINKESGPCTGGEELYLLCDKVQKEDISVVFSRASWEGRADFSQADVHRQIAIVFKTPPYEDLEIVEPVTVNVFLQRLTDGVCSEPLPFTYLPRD
# T2 sequence 2: T1 sequence
# [3] = target: C-Rel subunit;p50 subunit (Homo sapiens;Homo sapiens, UniProt Q04864;P19838 1-285;7-356)
# [4] = target: T3, C-Rel subunit;p52 subunit (Homo sapiens;Homo sapiens, UniProt Q04864;Q00653 1-285;4-332)
# T3 sequence 1: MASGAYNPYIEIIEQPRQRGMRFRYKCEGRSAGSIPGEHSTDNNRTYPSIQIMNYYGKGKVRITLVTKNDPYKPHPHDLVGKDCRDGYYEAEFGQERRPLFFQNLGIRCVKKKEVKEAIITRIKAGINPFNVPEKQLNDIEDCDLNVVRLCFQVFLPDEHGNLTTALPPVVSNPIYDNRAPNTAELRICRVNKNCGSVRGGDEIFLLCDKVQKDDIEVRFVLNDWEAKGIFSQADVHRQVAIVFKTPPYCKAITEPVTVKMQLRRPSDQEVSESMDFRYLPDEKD
# T3 sequence 2: T1 sequence
# p50p50 homodimer, sequence (P19838 7-356): as the sequence (P19838 7-356, chain 2 of 2) above
# RELARELA (p65 homodimer), sequence (Q04206 1-307): as the sequence (Q04206 1-307, chain 1 of 2) above
Sequence,binding signal (RELARELA (p65 homodimer)),binding signal (p50p50 homodimer),binding signal (p52p52 homodimer),binding signal [1],binding signal [2],binding signal (RELB subunit;p50 subunit),binding signal (RELB subunit;p52 subunit),binding signal [3],binding signal [4]
CAAGATCTCCT,-0.508 z-score,-1.36 z-score,-0.744 z-score,-1.11 z-score,-1.02 z-score,-1.04 z-score,-1.06 z-score,-1.49 z-score,-1.01 z-score
GGATGACTCCC,-0.304 z-score,-0.794 z-score,-0.473 z-score,-0.49 z-score,-0.701 z-score,-0.618 z-score,-0.826 z-score,-0.932 z-score,-0.692 z-score
AGAGGAATCCC,0.476 z-score,0.189 z-score,0.335 z-score,0.188 z-score,0.227 z-score,0.0745 z-score,0.269 z-score,0.405 z-score,0.416 z-score
CAAAGTACCCC,0.144 z-score,0.83 z-score,0.509 z-score,0.648 z-score,0.795 z-score,1.07 z-score,1.19 z-score,0.721 z-score,0.588 z-score
GAGGTTCTCCC,0.0177 z-score,0.0309 z-score,-0.068 z-score,-0.00394 z-score,-0.121 z-score,0.333 z-score,0.107 z-score,-0.166 z-score,-0.0434 z-score
GGGTTTGCCCT,1.25 z-score,-0.184 z-score,0.265 z-score,0.277 z-score,0.423 z-score,-0.518 z-score,-0.154 z-score,0.409 z-score,0.225 z-score
AAATAATTCCT,0.497 z-score,-0.505 z-score,-0.44 z-score,-0.41 z-score,-0.399 z-score,-0.654 z-score,-0.671 z-score,0.179 z-score,-0.124 z-score
GAGGAATCCCT,0.176 z-score,0.599 z-score,0.671 z-score,0.612 z-score,0.532 z-score,0.403 z-score,0.517 z-score,0.573 z-score,0.416 z-score
GAATACATCCT,-0.313 z-score,-0.946 z-score,-0.677 z-score,-0.816 z-score,-0.805 z-score,-0.977 z-score,-0.824 z-score,-1.36 z-score,-0.87 z-score
CAATGTGTCCT,0.249 z-score,-1.04 z-score,-0.284 z-score,-0.926 z-score,-0.828 z-score,-0.731 z-score,-0.475 z-score,-0.887 z-score,-0.764 z-score
AAGTGAACCCT,-0.647 z-score,-1.09 z-score,-0.646 z-score,-0.987 z-score,-0.763 z-score,-0.923 z-score,-0.758 z-score,-1.27 z-score,-0.88 z-score
GGAATGCCCCC,2.8 z-score,1.02 z-score,1.8 z-score,2.08 z-score,2.18 z-score,1.13 z-score,1.75 z-score,1.61 z-score,2.48 z-score
AGGATACCCCC,0.417 z-score,1.14 z-score,0.992 z-score,1.34 z-score,1.29 z-score,1.01 z-score,1.54 z-score,0.882 z-score,1.24 z-score
CAGGATATCCC,0.644 z-score,-0.266 z-score,-0.111 z-score,-0.14 z-score,-0.0926 z-score,-0.231 z-score,-0.211 z-score,-0.116 z-score,-0.032 z-score
GAGAGGGTCCC,-0.00134 z-score,-0.361 z-score,-0.132 z-score,-0.312 z-score,-0.187 z-score,-0.0754 z-score,-0.109 z-score,-0.406 z-score,-0.351 z-score
AGGAGCCTCCC,-0.27 z-score,-0.831 z-score,-0.599 z-score,-0.748 z-score,-0.852 z-score,-0.76 z-score,-0.789 z-score,-0.995 z-score,-0.719 z-score
CGGTATCCCCC,0.855 z-score,1.13 z-score,2.07 z-score,1.69 z-score,1.56 z-score,1.33 z-score,1.65 z-score,1.23 z-score,1.71 z-score
CAAGGATTCCC,1.01 z-score,0.585 z-score,0.314 z-score,0.704 z-score,0.382 z-score,0.457 z-score,0.419 z-score,0.93 z-score,0.576 z-score
AAATTCATCCT,0.0684 z-score,-0.972 z-score,-0.568 z-score,-0.664 z-score,-0.9 z-score,-0.972 z-score,-0.72 z-score,-1.11 z-score,-0.904 z-score
GGAAATTTCCT,3.45 z-score,0.318 z-score,0.15 z-score,1.83 z-score,1.22 z-score,0.0518 z-score,0.485 z-score,0.9 z-score,1.42 z-score
CAAGGTATCCC,-0.591 z-score,-0.9 z-score,-0.296 z-score,-0.874 z-score,-0.575 z-score,-0.488 z-score,-0.446 z-score,-0.834 z-score,-0.451 z-score
CAAGGGGTCCT,-0.5 z-score,-0.988 z-score,-0.106 z-score,-1.06 z-score,-0.546 z-score,-0.595 z-score,-0.354 z-score,-0.859 z-score,-0.486 z-score
CAATATACCCC,-0.012 z-score,0.317 z-score,0.195 z-score,0.199 z-score,0.442 z-score,0.428 z-score,0.992 z-score,0.384 z-score,0.51 z-score
GAGTTTCTCCT,-0.323 z-score,-1.49 z-score,-0.546 z-score,-0.596 z-score,-0.78 z-score,-0.911 z-score,-0.855 z-score,-0.907 z-score,-0.692 z-score
AAGGTCACCCT,-0.86 z-score,-1.49 z-score,-0.495 z-score,-0.903 z-score,-0.928 z-score,-0.645 z-score,-0.697 z-score,-1.21 z-score,-0.77 z-score
CGAAGATCCCC,-0.0141 z-score,0.983 z-score,1.06 z-score,1.41 z-score,1.15 z-score,1.5 z-score,1.11 z-score,1.04 z-score,1.05 z-score
CGAATTCTCCT,-0.00416 z-score,-1.08 z-score,-0.594 z-score,-0.48 z-score,-0.707 z-score,-0.948 z-score,-0.835 z-score,-0.873 z-score,-0.63 z-score
AGGGGACTCCC,1.57 z-score,0.939 z-score,2.92 z-score,2.01 z-score,2.28 z-score,1.82 z-score,2.3 z-score,1.9 z-score,2.77 z-score
AGATACATCCC,-0.0343 z-score,-0.79 z-score,-0.47 z-score,-0.557 z-score,-0.673 z-score,-0.73 z-score,-0.746 z-score,-0.981 z-score,-0.677 z-score
GAAATTGCCCT,0.612 z-score,-0.312 z-score,-0.333 z-score,0.0283 z-score,-0.203 z-score,-0.547 z-score,-0.476 z-score,0.175 z-score,-0.0915 z-score
